Test results: the supplement of paper PMC10849652
Of roughly 8,800 targets only a part is listed; those with a hit were picked by preference. About 0.5% of all pairs of compound and target were hits. Unmarked numbers belong to inactive results.

Tests used:
Experiment in all cases: log2 fold change, soluble protein after heating vs DMSO (PISA); higher = thermal stabilisation; K562 lysate, 10 uM; active = over 0.2 and 3.5 SD of the protein, either way, in both replicates (recomputed)
nilotinib = compound: Cc1cn(-c2cc(NC(=O)c3ccc(C)c(Nc4nccc(-c5cccnc5)n4)c3)cc(C(F)(F)F)c2)cn1 [nilotinib]
Procedure, shortened: (§1)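 A 30 min treatment with 10 μM compound was applied to crude K562 extract at 1 mg/mL protein in PBS pH 7.4 with 1 mM MgCl2. Heating for 3 min spanned 48°C-58°C, after which aliquots were pooled, adjusted to 0.5% NP-40 at 4°C and spun at 21,000xg for 90 min. TMTpro 16plex LC-MS/MS of the supernatant, with channel sums equalised, gave values recorded as log-two fold change in thermal stability against solvent controls, from duplicates.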

[1] = compound: Cc1nc(Nc2n[nH]c3c2CN(C(=O)N[C@H](CN(C)C)c2ccccc2)C3(C)C)c2sccc2n1
Procedure, shortened: as §1

dasatinib = compound: Cc1nc(Nc2ncc(C(=O)Nc3c(C)cccc3Cl)s2)cc(N2CCN(CCO)CC2)n1 [dasatinib]
Procedure, shortened: as §1

[2] = compound: Cc1ncc(-c2ccnc(Nc3ccc(S(C)(=O)=O)cc3)n2)n1C(C)C
Procedure, shortened: as §1

[3] = compound: Cn1cc(-c2ccc3c(c2)CCN3C(=O)Cc2cccc(C(F)(F)F)c2)c2c(N)ncnc21
Procedure, shortened: as §1

quisinostat = compound: Cn1cc(CNCC2CCN(c3ncc(C(=O)NO)cn3)CC2)c2ccccc21 [quisinostat]
Procedure, shortened: as §1

tipifarnib = compound: Cn1cncc1[C@@](N)(c1ccc(Cl)cc1)c1ccc2c(c1)c(-c1cccc(Cl)c1)cc(=O)n2C [tipifarnib]
Procedure, shortened: as §1

[4] = compound: NC(=O)Nc1cc(-c2cccc(F)c2)sc1C(=O)N[C@H]1CCCNC1
Procedure, shortened: as §1

[5] = compound: NC(=O)c1cnc(N[C@@H]2CCCC[C@@H]2N)nc1Nc1cccc(-n2nccn2)c1
Procedure, shortened: as §1

[6] = compound: NC1(c2ccc(-c3nc4ccn5c(=O)[nH]nc5c4cc3-c3ccccc3)cc2)CCC1
Procedure, shortened: as §1

[7] = compound: NCC(=O)Nc1ccc(-n2nc(C(F)(F)F)cc2-c2ccc3c(ccc4ccccc43)c2)cc1
Procedure, shortened: as §1

vorinostat = compound: O=C(CCCCCCC(=O)Nc1ccccc1)NO [vorinostat]
Procedure, shortened: as §1

silmitasertib = compound: O=C(O)c1ccc2c(c1)nc(Nc1cccc(Cl)c1)c1ccncc12 [silmitasertib]
Procedure, shortened: as §1

[8] = compound: O=C1NC(=O)C(c2cnc3ccccn23)=C1c1cn2c3c(cc(F)cc13)CN(C(=O)N1CCCCC1)CC2
Procedure, shortened: as §1

entospletinib = compound: c1cn2cc(-c3ccc4cn[nH]c4c3)nc(Nc3ccc(N4CCOCC4)cc3)c2n1 [entospletinib]
Procedure, shortened: as §1

Chain of UniProt Q99986 (Q99986 whole entry, looked up): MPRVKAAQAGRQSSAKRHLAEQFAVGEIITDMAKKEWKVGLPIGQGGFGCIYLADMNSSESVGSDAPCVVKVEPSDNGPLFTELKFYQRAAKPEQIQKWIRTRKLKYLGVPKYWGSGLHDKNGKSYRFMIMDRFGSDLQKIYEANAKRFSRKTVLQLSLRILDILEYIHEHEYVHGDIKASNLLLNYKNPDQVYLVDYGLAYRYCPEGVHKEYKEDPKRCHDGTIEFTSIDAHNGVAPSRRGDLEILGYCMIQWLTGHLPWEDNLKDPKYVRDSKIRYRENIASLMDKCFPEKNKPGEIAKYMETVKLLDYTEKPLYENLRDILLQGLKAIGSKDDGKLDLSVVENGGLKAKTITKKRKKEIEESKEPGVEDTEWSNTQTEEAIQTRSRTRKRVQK
Chain of UniProt Q8TBZ3 (Q8TBZ3 whole entry, looked up): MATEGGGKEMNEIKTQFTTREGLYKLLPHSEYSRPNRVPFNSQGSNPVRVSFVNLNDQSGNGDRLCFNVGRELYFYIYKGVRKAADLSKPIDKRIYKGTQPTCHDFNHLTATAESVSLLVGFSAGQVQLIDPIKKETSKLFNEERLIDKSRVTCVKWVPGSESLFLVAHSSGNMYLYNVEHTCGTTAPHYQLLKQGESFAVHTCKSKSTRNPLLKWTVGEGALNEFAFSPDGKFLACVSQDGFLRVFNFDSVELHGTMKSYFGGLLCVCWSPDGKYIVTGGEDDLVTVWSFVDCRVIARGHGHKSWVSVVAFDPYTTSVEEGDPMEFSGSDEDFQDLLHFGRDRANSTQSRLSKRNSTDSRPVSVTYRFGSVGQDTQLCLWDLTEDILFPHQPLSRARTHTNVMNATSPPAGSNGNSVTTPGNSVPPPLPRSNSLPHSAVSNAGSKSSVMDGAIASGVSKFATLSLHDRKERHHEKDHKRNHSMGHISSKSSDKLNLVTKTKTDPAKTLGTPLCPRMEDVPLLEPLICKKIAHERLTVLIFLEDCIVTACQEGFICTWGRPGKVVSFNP
Chain of UniProt Q86T24 (Q86T24 whole entry, looked up): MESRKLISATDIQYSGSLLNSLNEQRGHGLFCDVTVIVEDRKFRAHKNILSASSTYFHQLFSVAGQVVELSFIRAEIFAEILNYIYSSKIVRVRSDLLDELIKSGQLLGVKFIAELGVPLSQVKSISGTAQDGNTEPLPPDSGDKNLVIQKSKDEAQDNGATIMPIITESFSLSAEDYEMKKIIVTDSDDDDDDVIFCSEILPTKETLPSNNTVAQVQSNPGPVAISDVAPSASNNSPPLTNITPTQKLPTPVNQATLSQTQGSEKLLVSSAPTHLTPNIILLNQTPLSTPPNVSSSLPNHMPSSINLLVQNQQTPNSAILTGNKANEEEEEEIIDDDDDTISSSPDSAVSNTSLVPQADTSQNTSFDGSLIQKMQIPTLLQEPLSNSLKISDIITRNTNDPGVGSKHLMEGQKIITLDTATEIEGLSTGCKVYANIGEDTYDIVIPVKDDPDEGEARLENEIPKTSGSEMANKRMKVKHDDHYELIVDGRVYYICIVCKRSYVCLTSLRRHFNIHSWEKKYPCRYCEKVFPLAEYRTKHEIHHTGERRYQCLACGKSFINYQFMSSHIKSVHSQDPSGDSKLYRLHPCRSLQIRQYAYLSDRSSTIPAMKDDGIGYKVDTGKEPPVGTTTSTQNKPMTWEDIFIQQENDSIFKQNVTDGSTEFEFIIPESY
Chain of UniProt Q9NUA8 (Q9NUA8 whole entry, looked up): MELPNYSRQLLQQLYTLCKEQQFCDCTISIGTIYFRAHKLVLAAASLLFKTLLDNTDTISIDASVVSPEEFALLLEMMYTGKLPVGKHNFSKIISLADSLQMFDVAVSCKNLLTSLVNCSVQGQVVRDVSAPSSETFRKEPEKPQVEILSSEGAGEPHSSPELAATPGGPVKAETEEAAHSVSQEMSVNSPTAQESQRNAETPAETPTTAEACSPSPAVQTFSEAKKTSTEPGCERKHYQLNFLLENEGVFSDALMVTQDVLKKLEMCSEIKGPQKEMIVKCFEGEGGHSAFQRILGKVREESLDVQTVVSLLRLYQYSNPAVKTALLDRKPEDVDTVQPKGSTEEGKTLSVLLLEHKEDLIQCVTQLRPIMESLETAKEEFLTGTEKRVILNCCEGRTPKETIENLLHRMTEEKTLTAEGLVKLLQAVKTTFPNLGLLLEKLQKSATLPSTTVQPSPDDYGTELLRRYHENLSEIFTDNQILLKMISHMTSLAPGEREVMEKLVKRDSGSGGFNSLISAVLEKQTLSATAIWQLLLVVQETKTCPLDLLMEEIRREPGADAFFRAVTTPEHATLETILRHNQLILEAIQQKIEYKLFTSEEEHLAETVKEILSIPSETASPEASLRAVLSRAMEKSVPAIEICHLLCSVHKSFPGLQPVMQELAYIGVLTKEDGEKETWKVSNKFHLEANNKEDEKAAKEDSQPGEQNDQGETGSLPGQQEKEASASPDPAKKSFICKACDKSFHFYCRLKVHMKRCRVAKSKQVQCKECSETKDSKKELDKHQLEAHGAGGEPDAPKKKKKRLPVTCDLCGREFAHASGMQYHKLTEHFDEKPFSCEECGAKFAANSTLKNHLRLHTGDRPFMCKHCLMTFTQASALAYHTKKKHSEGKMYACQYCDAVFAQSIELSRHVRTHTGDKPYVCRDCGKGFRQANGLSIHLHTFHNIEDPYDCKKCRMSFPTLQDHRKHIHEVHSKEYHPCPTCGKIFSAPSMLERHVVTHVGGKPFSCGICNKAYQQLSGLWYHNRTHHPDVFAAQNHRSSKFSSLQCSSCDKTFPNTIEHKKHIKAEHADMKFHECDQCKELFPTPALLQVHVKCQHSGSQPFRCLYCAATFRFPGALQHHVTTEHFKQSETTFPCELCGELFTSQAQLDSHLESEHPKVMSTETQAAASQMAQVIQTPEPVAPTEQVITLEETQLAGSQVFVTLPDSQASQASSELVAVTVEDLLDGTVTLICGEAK
Chain of UniProt Q96QU8 (Q96QU8 whole entry, looked up): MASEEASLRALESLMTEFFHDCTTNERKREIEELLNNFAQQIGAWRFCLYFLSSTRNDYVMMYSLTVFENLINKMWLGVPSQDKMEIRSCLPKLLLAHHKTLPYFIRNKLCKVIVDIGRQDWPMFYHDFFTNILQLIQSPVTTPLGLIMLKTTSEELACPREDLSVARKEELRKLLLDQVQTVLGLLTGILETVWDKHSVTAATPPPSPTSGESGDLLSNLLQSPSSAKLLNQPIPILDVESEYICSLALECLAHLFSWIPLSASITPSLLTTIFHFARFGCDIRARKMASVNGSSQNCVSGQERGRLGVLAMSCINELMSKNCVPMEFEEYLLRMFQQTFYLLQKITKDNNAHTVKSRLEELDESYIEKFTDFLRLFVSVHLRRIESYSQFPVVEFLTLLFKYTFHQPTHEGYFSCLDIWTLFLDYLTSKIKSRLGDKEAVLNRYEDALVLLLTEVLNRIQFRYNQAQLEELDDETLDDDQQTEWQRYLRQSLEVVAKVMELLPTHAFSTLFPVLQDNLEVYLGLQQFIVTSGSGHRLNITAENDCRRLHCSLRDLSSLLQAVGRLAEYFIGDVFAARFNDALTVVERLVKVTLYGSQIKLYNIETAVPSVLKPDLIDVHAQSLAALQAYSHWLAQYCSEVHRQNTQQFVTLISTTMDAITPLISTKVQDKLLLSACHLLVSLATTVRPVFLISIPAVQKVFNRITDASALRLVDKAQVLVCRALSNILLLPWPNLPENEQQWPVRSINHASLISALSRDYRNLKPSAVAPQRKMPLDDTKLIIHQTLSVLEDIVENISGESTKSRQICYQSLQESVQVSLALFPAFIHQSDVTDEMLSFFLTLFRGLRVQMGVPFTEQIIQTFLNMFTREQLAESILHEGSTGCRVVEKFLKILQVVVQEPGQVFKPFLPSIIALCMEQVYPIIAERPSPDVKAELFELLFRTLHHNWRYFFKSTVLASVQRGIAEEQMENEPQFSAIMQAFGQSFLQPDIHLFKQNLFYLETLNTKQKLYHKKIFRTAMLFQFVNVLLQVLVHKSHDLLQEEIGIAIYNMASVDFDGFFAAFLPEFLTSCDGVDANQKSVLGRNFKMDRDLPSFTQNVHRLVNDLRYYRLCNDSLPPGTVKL
Chain of UniProt Q9UBK9 (Q9UBK9 whole entry, looked up): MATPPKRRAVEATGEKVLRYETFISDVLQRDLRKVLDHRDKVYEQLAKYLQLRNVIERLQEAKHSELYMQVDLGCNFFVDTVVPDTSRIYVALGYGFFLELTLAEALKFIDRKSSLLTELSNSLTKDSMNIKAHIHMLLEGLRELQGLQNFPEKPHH
Chain of UniProt Q9NUE0 (Q9NUE0 whole entry, looked up): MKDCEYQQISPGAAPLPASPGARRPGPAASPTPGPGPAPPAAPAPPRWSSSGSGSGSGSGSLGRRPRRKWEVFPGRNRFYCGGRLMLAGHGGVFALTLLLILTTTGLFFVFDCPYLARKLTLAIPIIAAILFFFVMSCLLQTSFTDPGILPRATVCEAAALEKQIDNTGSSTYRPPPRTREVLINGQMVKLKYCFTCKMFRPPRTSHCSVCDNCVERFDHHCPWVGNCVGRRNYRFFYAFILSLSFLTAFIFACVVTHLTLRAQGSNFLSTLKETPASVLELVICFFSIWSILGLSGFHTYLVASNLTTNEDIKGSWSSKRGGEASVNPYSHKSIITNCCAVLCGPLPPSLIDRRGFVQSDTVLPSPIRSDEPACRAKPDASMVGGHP
Chain of UniProt Q9UK41 (Q9UK41 whole entry, looked up): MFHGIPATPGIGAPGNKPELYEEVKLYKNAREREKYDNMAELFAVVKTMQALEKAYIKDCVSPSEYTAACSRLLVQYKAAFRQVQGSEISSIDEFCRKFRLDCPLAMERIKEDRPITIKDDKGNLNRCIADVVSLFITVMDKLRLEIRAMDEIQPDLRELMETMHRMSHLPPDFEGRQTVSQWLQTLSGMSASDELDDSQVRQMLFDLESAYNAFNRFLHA
Chain of UniProt Q9BRT2 (Q9BRT2 whole entry, looked up): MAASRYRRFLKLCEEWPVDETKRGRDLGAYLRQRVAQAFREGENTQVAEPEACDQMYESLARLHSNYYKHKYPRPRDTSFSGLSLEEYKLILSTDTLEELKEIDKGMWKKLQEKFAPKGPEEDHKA

Target | log2 fold change (nilotinib) | log2 fold change [1] | log2 fold change (dasatinib) | log2 fold change [2] | log2 fold change [3] | log2 fold change (quisinostat) | log2 fold change (tipifarnib) | log2 fold change [4] | log2 fold change [5] | log2 fold change [6] | log2 fold change [7] | log2 fold change (vorinostat) | log2 fold change (silmitasertib) | log2 fold change [8] | log2 fold change (entospletinib)
UTP18 (UniProt Q9Y5J1) | 0.059 | -0.009 | 0.005 | -0.179 | -0.03 | -0.034 | -0.002 | 0.058 | -0.016 | 0.074 | 0.045 | -0.078 | -0.014 | 0.029 | -0.136
ZDHHC18 (UniProt Q9NUE0) | 0.067 | -0.329 | 0.176 | -0.047 | -0.158 | -0.008 | 0.177 | 0.008 | 0.059 | 0.067 | -0.064 | -0.162 | 0.163 | 0.009 | 0.034
WDR6 (UniProt Q9NNW5) | -0.017 | 0.002 | -0.018 | -0.003 | 0.026 | -0.075 | 0.036 | 0.033 | 0.006 | -0.032 | 0.012 | -0.321 (active) | 0.01 | -0.025 | 0
WDR20 isoform 7 (UniProt Q8TBZ3) | -0.001 | 0.029 | 0.055 | -0.229 | 0.038 | 0.027 | -0.174 | 0.009 | -0.026 | -0.042 | 0.01 | 0.009 | 0.087 | -0.013 | 0.018
VPS28 (UniProt Q9UK41) | -0.031 | 0.034 | 0.021 | 0.004 | 0.086 | 0.081 | 0.029 | -0.038 | 0.012 | -0.027 | 0.03 | -0.37 (active) | -0.002 | -0.043 | 0.033
VRK1 (UniProt Q99986) | -0.002 | 0 | -0.001 | 0.005 | 0.032 | -0.059 | -0.018 | 0.015 | 0.003 | -0.046 | -0.013 | -0.08 | 0.091 | 0.002 | 0.056
ZBTB40 (UniProt Q9NUA8) | -0.076 | 0.29 | -0.024 | 0.086 | -0.051 | -0.01 | 0.078 | -0.018 | 0.004 | 0.058 | 0.073 | -0.118 | 0.024 | 0.036 | 
WAC (UniProt Q9BTA9) | -0.012 | -0.001 | -0.038 | -0.019 | 0.002 | -0.029 | 0 | 0.019 | -0.01 | 0.004 | 0.011 | -0.309 (active) | -0.031 | -0.014 | -0.046
USP3 (UniProt Q9Y6I4) | 0.045 | -0.015 | -0.028 | 0.028 | 0.008 | -0.01 | -0.054 | 0.107 | -0.005 | -0.042 | 0.015 | -0.469 (active) | -0.026 | 0.015 | -0.013
WDR62 isoform 4 (UniProt O43379) | -0.001 | 0.003 | -0.026 | 0 | 0.022 | -0.103 | -0.051 | 0.031 | -0.02 | -0.031 | 0.045 | -0.423 (active) | 0.01 | -0.014 | -0.016
ZNF845 (UniProt Q96IR2) | 0 | 0.087 | -0.038 | -0.053 | 0.021 | -0.033 | -0.006 | 0.122 | 0.016 | 0.163 | -0.074 | -0.297 | 0.364 (active) | -0.113 | 
YTHDF3 (UniProt Q7Z739) | -0.246 | -0.038 | 0.022 | 0.014 | -0.006 | -0.06 | -0.311 | 0.063 | -0.016 | -0.039 | 0.064 | 0.03 | -0.084 | -0.169 | 0.006
XPO6 (UniProt Q96QU8) | 0.005 | 0.027 | -0.008 | -0.054 | -0.026 | -0.123 | -0.018 | 0.078 | 0.033 | -0.04 | -0.034 | -0.401 (active) | 0.049 | -0.031 | -0.027
ZC2HC1A (UniProt Q96GY0) | 0 | 0.005 | -0.085 | 0.002 | 0.1 | -0.082 | -0.02 | -0.014 | 0.04 | -0.092 | 0.104 | -0.066 | 0.054 | -0.008 | -0.005
ZC3H13 (UniProt Q5T200) | -0.033 | 0.137 | -0.035 | 0.144 | -0.044 | -0.067 | -0.184 | 0.002 | 0.028 | -0.049 | 0.174 | -0.052 | -0.008 | -0.104 | 0.001
ZBTB33 (UniProt Q86T24) | -0.009 | 0.084 | -0.06 | -0.052 | 0.029 | -0.08 | -0.083 | 0.133 | 0 | -0.035 | 0.061 | 0.103 | -0.082 | 0.009 | -0.033
USP9X (UniProt Q93008) | -0.01 | 0 | -0.045 | 0.002 | 0 | -0.017 | -0.024 | 0.03 | 0.02 | -0.003 | 0.011 | -0.466 (active) | 0.028 | -0.012 | 0
UQCC2 (UniProt Q9BRT2) | -0.018 | -0.006 | 0.002 | 0.012 | -0.001 | 0 | 0.058 | -0.076 | -0.005 | 0.018 | -0.019 | 0.121 | -0.021 | -0.06 | -0.039
WDHD1 (UniProt O75717) | -0.008 | 0.026 | -0.023 | 0.012 | 0.01 | -0.029 | -0.01 | 0.008 | 0.013 | 0.01 | -0.011 | -0.259 (active) | 0.02 | -0.018 | 0.016
UNC45A (UniProt Q9H3U1) | -0.007 | 0.003 | -0.051 | 0.018 | 0.016 | -0.047 | -0.015 | 0.03 | 0.016 | -0.001 | -0.005 | -0.588 (active) | 0.011 | 0.008 | 0.01
UXT isoform 2 (UniProt Q9UBK9) | 0.012 | -0.019 | 0.079 | 0.019 | -0.05 | -0.03 | -0.015 | -0.04 | -0.026 | -0.036 | -0.003 | 0.037 | -0.039 | -0.025 | 0.02
